Assay results as given in PubChem BioAssay (Tox21).
Results filed as inconclusive are left out. Calls of active or inactive are those of the source. Calls come from the whole dose curve; as a rule, active = well fitted cell-killing curve with a large enough effect in the repeat runs; inconclusive = weak or mixed curves, or effect the other way; inactive = flat fitted curve, though single readings scatter.

experiment: qHTS assay to identify small molecule agonists of the estrogen receptor beta (ER-beta) signaling pathway - cell viability counter screen (AID 1259380); conditions: ER-beta-bla HEK293T viability, CellTiter-Glo luminescence, 16 h; series mostly up to 92.4 µM; activity change, negative = cytotoxicity: at the top concentration; note: nearly all actives have a fitted effect of over 30% in size
Source text: National Center for Advancing Translational Sciences [NCATS]
NIH Chemical Genomics Center [NCGC]
U.S. Environmental Protection Agency [EPA]
National Institutes of Environmental Health Sciences [NIEHS]
National Toxicology Program [NTP]
U.S. Food and Drug Administration [FDA]
Estrogen receptor (ER), a nuclear hormone receptor, plays an important role in development, metabolic homeostasis and reproduction. Two subtypes of ER, ER-alpha and ER-beta, have similar expression patterns with some uniqueness in both types. Endocrine disrupting chemicals (EDCs) and their interactions with steroid hormone receptors like ER causes disruption of normal endocrine function. To identify the compounds that activate ER signaling, an ER beta-UAS-bla GripTite cell line (Life Technologies, Madison, WI, USA) containing a beta-lactamase reporter gene under the control of an UAS response element was used to screen Tox21 10K compound library. The cytotoxicity of the Tox21 compound library against the ER-beta-bla cell line was tested in parallel by measuring the cell viability using CellTiter-Glo assay in the same wells.
Tox21 Assay Protocol Summary:
ER-beta-UAS-bla HEK293T cells were dispensed at 2,000 cells/5 uL of assay medium containing 2% charcoal stripped FBS per well into black wall/clear-bottom 1536-well plates using a Multidrop Combi (ThermoFisher Scientific, Waltham, MA) dispenser. After the assay plates were incubated at a 37C and 5% CO2 for 6 hr, 23 nL of compounds dissolved in DMSO, positive controls or DMSO only was transferred to the assay plate by a Pintool station (Kalypsys, San Diego, CA). The plates were incubated at 37C and 5% CO2 for 16 hr. Then 1 uL of LiveBLAzerTM B/G FRET substrate was added using a BioRAPTR FRD (Flying Reagent Dispenser, Aurora Discovery, San Diego, CA) and then the plates were incubated at room temperature for 2 hours, and fluorescence intensity was measured by an Envision plate reader (PerkinElmer, Shelton, CT). For cell viability readout that measures cytotoxicity, 4 uL/well of CellTiter-Glo reagent was added into the assay plates using a FRD. After 30 min incubation at room temperature, the luminescence intensity in the plates was measured using a ViewLux (PerkinElmer) plate reader.
% is set by controls: 0 for no effect and ±100 for the full control effect; potency is the fitted concentration of half-maximal effect.

| SMILES | activity change, negative = cytotoxicity | Potency |
| --- | --- | --- |
| NNC(=O)c1cccnc1 | -3.88% (inactive) |  |
| Clc1cc(C(Cl)(Cl)Cl)cnc1Cl | -2.43% (inactive) |  |
| O=C(O)COc1ccc(Cl)cc1 | 1.19% (inactive) |  |
| c1cc2ccc3cccc4ccc(c1)c2c34 |  | 32.1 µM (active) |
| OC(c1ccc(Cl)cc1)(c1ccc(Cl)cc1)c1cccnc1 | -7.43% (inactive) |  |
| c1ccc(CN2CCNCC2)cc1 | -0.307% [at 240 µM] (inactive) |  |
| CC/C(=N\OC/C=C/Cl)C1=C(O)CC(C2CCOCC2)CC1=O (stereo not given) | 0.889% (inactive) |  |
| Cn1cc[n+](C)c1 (tested in a mixture with another compound) | 0.708% (inactive) |  |
| OCCCBr | 1.47% (inactive) |  |
| N#C/C(N)=C(/N)C#N | 1.34% (inactive) |  |
| Cn1sc(Cl)cc1=O | 0.184% (inactive) |  |
| COc1ccc(-c2ccccc2)cc1NNC(=O)OC(C)C |  | 35.8 µM (active) |
| Clc1cc(Cl)c(Cl)c(Cl)c1 | -0.658% (inactive) |  |
| COc1cc(Cl)c(OC)cc1Cl | 8.42% (inactive) |  |
| Nc1ccc([N+](=O)[O-])cc1[N+](=O)[O-] | 5.31% (inactive) |  |
| CCC(Br)(CC)C(=O)NC(N)=O | -0.566% (inactive) |  |
| COC(=O)C(C)N(C(=O)Cc1ccccc1)c1c(C)cccc1C (stereo not given) |  | 61.1 µM (active) |
| CNP(=O)(OC)Oc1ccc(C(C)(C)C)cc1Cl (stereo not given) | -14% (inactive) |  |
| c1ccc(C2CC2)c(OCC2=NCCN2)c1 | 0.408% [at 42.5 µM] (inactive) |  |
| CCCCN=C=O | 12% (inactive) |  |

| SMILES | activity change, negative = cytotoxicity | Potency |
| --- | --- | --- |
| CC(C)(OO)c1ccccc1 | 4.26% (inactive) |  |
| C[N+](C)(C)CCCl | 5.3% (inactive) |  |
| Cc1ccc(N)cc1C | -2.46% (inactive) |  |
| CC(=O)C(C)(C)C | 5.91% (inactive) |  |
| CCCC(=O)Cl | -2.91% (inactive) |  |
| CC(C)N(CCC(C(N)=O)(c1ccccc1)c1ccccn1)C(C)C (stereo not given) | 0.412% [at 42.5 µM] (inactive) |  |
| O=S1(=O)OC(c2cc(Br)c(O)c(Br)c2)(c2cc(Br)c(O)c(Br)c2)c2ccccc21 |  | 31.5 µM (active) |
| O=NN1CCCCCC1 | 6.2% (inactive) |  |
| Nc1nc(=S)[nH][nH]1 | -1.27% (inactive) |  |
| C=CCOC(C)=O | -12.4% (inactive) |  |
| COC1=CC(=O)O[C@@H](CCc2ccccc2)C1 | -12.5% (inactive) |  |
| NCC(CC(=O)O)c1ccc(Cl)cc1 (stereo not given) | 4.02% [at 0.349 µM] (inactive) |  |
| C=CC(=O)OCCCCO | -8.62% (inactive) |  |
| O=C(C(Cl)(Cl)Cl)C(Cl)(Cl)Cl | 3.86% (inactive) |  |
| C=CC(=O)OCC(C)C | 4.53% (inactive) |  |
| CCc1ccc(C(=O)NN(C(=O)c2cc(C)cc(C)c2)C(C)(C)C)cc1 | -5.18% (inactive) |  |
| C=CC(=O)OC(C)(C)C | -11.3% (inactive) |  |
| Nc1nc(N)nc(N)n1 | 7.56% (inactive) |  |
| NC(=O)CI | -18.6% (inactive) |  |
| CC(=O)c1cc2c(cc1C)C(C)(C)C(C)CC2(C)C (stereo not given) |  | 61.1 µM (active) |
